# Source: PubChem BioAssay AID623908 (Johns Hopkins Ion Channel Center, 2012)
# Out of some 2,500 compounds screened, about 1,500 (60%) were called active.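 The calls were made as follows: active = duplicate-averaged ratio beyond 3 SD from buffer wells, up or down, though filed actives are nearly all decreases; inactive = the rest.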 So high a share suggests a set chosen from earlier hits. A selection follows.
# Assay: dye ratio change in CHT-lacking host cells – cell-based, parental HEK293, membrane potential dye, counter-screen for CHT activator project (AID 623908)
# Conditions: parental HEK293, membrane potential dye fluorescence (FDSS); at 10 µM; measured after EC20 choline addition
row,Structure (SMILES),ratio readout change
1,CCOc1ccc(-c2cc(C)[n+](CCN(CC)CC)c(-c3ccc(OCC)cc3)c2)cc1,inactive
2,CCCCCn1c(=O)c(C(=O)Nc2c(C)n(C)n(-c3ccccc3)c2=O)c(O)c2ccccc21,inactive
3,CC[N+](CC)(CC)CCCCCCCCCC[N+](CC)(CC)CC,-41.6 (active)
4,CCN1CCN(c2ccc([N+](=O)[O-])cc2C#N)CC1,-38.3 (active)
5,CN1CCN(c2cc(N3CCNCC3)ccc2[N+](=O)[O-])CC1,-81.4 (active)
6,Cc1nc2ccc(N3CCN(C)CC3)cc2nc1C,-22.9 (active)
